Compound activity as filed in PubChem.
Hits are enriched below; roughly 6.8% of the tested compounds scored in any of these assays.
PINK1 modulator: A Quantitative High throughput Screen to Identify Chemical Modulators of PINK1 Expression; PINK1 immunofluorescence, high-content cytometry, 24 h; Potency, µM (top dose mostly 76.6 µM), for the others: at the top dose activation (PINK1 increase), actives largely listed as activators; 410,000 tested, 0.2% active; AID 624263, 2012; active means well fitted activation curve with a large enough effect; inconclusive means small, poorly fitted or top-dose-only effect; cell line not stated here; further: % of control where 0% means no effect; nearly all actives have a fitted effect of over 65% in size
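A stable cell line was treated with compounds at 5 concentrations for 24 hours, with CCCP as control. PINK1 levels and mitochondrial localization were measured by immunofluorescence with mitochondrial, cell and nuclear markers after fixation, read by laser-scanning cytometry.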
MCF10A rereplic: A quantitative high throughput screen for small molecules that induce DNA re-replication in MCF 10a normal breast cells | MCF 10A DNA re-replication, Hoechst nuclear intensity, 48 h | AID 624296, 2012 | Potency, µM (series often up to 46.1 µM), inactives show at the top dose activity, positive = re-replication, actives largely listed as activators | 350,000 tested, 2.9% active; further: % of control where 0% means no effect; nearly all actives have a fitted effect of over 50% in size
PTAP TSG101 blk: qHTS Assay for Iinhibitors of HIV-1 Budding by Blocking the Interaction of PTAP/TSG101 | Tumor susceptibility gene 101 protein (Homo sapiens), Q99816 | Fluorescence polarization, FITC-PTAP peptide / Tsg101 binding | Potency, µM (titrated, usually from 115 µM), for inactives: at the highest dose activity change, negative = inhibition, actives largely listed as inhibitors | 340,000 tested, under 10 active | AID 493005, 2010; active means well fitted inhibition curve with a large enough effect in the main read-out, with a control signal flat, not every such curve was filed as active; inconclusive means small, poorly fitted or top-dose-only effect, or effect the other way, or a change in a side signal; inactive means no such curve, though single readings can be large or run the other way; further: % of control where 0% means no effect
Target sequence (Q99816 whole entry, looked up): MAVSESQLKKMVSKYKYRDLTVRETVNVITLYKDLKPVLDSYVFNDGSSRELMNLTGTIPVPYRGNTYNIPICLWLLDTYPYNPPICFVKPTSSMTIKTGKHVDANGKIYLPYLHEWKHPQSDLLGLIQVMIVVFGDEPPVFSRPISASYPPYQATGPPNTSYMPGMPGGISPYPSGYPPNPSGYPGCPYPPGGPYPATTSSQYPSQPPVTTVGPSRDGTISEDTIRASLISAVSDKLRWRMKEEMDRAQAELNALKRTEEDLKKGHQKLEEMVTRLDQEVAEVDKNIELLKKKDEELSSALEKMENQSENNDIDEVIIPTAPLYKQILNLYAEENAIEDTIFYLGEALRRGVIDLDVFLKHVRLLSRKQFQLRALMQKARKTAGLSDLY
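Fluorescence anisotropy tracks displacement of a FITC-tagged PTAP peptide (50 nM) from the Tsg101 binding domain (10 uM), following a 20 min room-temperature incubation at pH 7.5.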
SW480 rereplic: A quantitative high throughput screen for small molecules that induce DNA re-replication in SW480 colon adenocarcinoma cells; SW480 DNA re-replication, Hoechst DNA content imaging, 48 h; Potency, µM (top dose mostly 46.1 µM), without a hit: top-dose re-replication activation, most hits filed as activators; 340,000 tested, 1.8% active; AID 624297, 2012; further: % of control where 0% means no effect; nearly all actives have a fitted effect of over 55% in size
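First, 250 cells per well were seeded. Next, compound or vehicle (23 nL) was pinned in, plates sat 48 hr at 37 C. Finally Hoechst was added for 40 min before fluorescence scanning.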
KB-3-1 tox: qHTS assay for MDR1-selective chemotherapeutics: Primary screen using the parental adenocarcinoma cell KB-3-1; KB-3-1 viability, CellTiter-Glo ATP luminescence, 72 h; 400,000 tested, 1.4% active; AID 1347075, 2019; Potency, µM (top dose mostly 46.1 µM), hits mostly cytotoxic; further: on the % scale 0 is the no-effect control and ±100 the full control effect; nearly all actives have a fitted effect of over 60% in size
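Cytotoxicity in the drug-sensitive parental line KB-3-1 was scored as loss of CellTiter-Glo luminescence following 72 h incubation with compound. Values come from curve fitting of normalized concentration-response data.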
KB-V1 cytotox: qHTS assay for MDR1-selective chemotherapeutics: Primary screen using the drug-selected MDR subline cells KB-V1 | 400,000 tested, 3.4% active | KB-V1 MDR cells viability, CellTiter-Glo, 72 h | Potency, µM (doses to about 46.1 µM), actives largely listed as cytotoxic | AID 1347076, 2019; further: on the % scale 0 is the no-effect control and ±100 the full control effect; nearly all actives have a fitted effect of over 60% in size
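Luminescent ATP read-out (CellTiter-Glo, 10 min) measures survival of drug-selected KB-V1 MDR cells after 72 h, 37 degrees C compound exposure. Medium: phenol-red-free DMEM, 10% FBS. Values from fitted concentration-response curves.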
* hit, by the source's call; i = inactive; ? = inconclusive; nt = no result shown; [ ] = dose if it differs, or a comment. Unless noted, the call rests on the fitted dose curve; in most records, active means well fitted curve in the direction sought with a large enough effect; inconclusive means small, poorly fitted or top-dose-only effect, or another doubt; inactive means no such curve, though single readings can be large; an effect the other way counts as inactive or inconclusive. Potency means the concentration at half of the fitted maximal effect.

SMILES	PINK1 modulator	MCF10A rereplic	PTAP TSG101 blk	SW480 rereplic	KB-3-1 tox	KB-V1 cytotox
CCN(CC)C(=O)Cn1c(=O)n(Cc2ccc(C(=O)NCCc3ccc(OC)c(OC)c3)cc2)c(=O)c2ccccc21	1.2%	nt	nt	nt	i	?
Nc1c(C(=O)c2ccccc2)sc2snc(SCC(=O)c3ccccc3)c12	14.8%	16.4µM*	-3.2%	28.9%	?	i
CCCCOc1ccc(CNC(=O)CCCN2C(=O)CSc3c2c(C)nn3-c2ccccc2)cc1	7.9%	nt	nt	nt	i	i
CCOc1ccc(N(CC(=O)Nc2cccc(F)c2)S(=O)(=O)c2c(C)noc2C)cc1	3.2%	?	-1.3%	18.4%	20.6µM*	?
CN(C)/C=C/C(=O)c1ccc2noc(-c3ccccc3)c2c1	1.1%	20.6µM*	-2.9%	24.8%	i	?
Cc1cc(N2CCN(C(C(=O)NC3CCCC3)c3ccc(-c4ccccc4)cc3)CC2)c2ccccc2n1 (stereo not given)	nt	nt	nt	nt	?	20.6µM*
COc1ccc(CCNC(=O)c2nn(C)c3c2CS(=O)(=O)c2ccccc2-3)cc1OC	-2.3%	?	-5.5%	23.1µM*	i	i
Cc1ccc(-c2nc(CS(=O)(=O)CC(=O)Nc3ccc(Br)cc3F)c(C)o2)cc1	2.6%	nt	nt	nt	i	i
COc1cc(OC)c(OC)cc1CN1CCCC(c2[nH]ncc2-c2cccc(C(F)(F)F)c2)C1 (stereo not given)	0.7%	nt	nt	nt	nt	nt
Cc1ccc(-c2cc(C(=O)N3N=C(C(F)F)CC3(O)C(F)F)c3ccccc3n2)cc1C (stereo not given)	10µM*	2.5%	-3.1%	23.4%	i	?
Cc1ccc(N=Nc2ccc(O)c(/C=N\NC(=O)c3ccc(N)cc3)c2)cc1C	9.1%[38.3 µM]	-0.3%	-4.1%	3.66µM*	i	i
N=c1ccn(Cc2cccc(F)c2)cc1	-0.5%	-3.3%	-0.2%	?	23.1µM*	i
CCc1ccccc1Nc1cc(C(=O)NC(C)c2ccccc2)c2ccccc2n1 (stereo not given)	4.9%	nt	nt	nt	i	i
O=C(Nc1ncc(Cc2ccc(C(F)(F)F)cc2)s1)c1ccc(-c2cccc([N+](=O)[O-])c2)o1	4.8%	?	-4.4%	nt	i	4.61µM*
COc1cc(N)c(N)cc1OC	nt	nt	nt	nt	i	i
CSc1nsc(SC)c1NC(=O)Nc1ccccn1	-2.5%[38.3 µM]	-2.0%	-11.3%	1.5%	i	14.6µM*
Cc1nnc(N2CCN(c3ccccc3F)CC2)c2c1nnn2Cc1ccccc1Cl	2.6%	nt	nt	nt	i	i
O=C(Nc1ccc(NC(=O)c2ccc(Br)cc2)c(Cl)c1)c1ccc(Br)cc1	1.0%	nt	nt	nt	i	?
O=C(Nc1ccccc1-c1nnc(SCc2ccccc2)o1)c1ccccc1	22.1%[38.3 µM]	?	-2.1%	0.1%	i	14.6µM*
Cc1cccc(C(=O)N2CCC(=O)N(C(COCc3ccc(Cl)cc3)Cc3ccccc3)CC2)c1 (stereo not given)	28.5%	?	-1.0%	?	?	?
O=C(c1ccco1)N1CCCN(C(=O)c2ccco2)CC1	5.6%[38.3 µM]	6.3%	-6.7%	-13.1%	i	i
CC(C)CC1C(=O)N(Cc2cn(CCC3OCCCO3)nn2)CCS(=O)(=O)N1Cc1ccc(-c2ccccc2)cc1 (stereo not given)	-0.2%	nt	nt	nt	i	i
CCc1c(C)nc2ncnn2c1N1CCCC(C(=O)NCc2cccs2)C1 (stereo not given)	0.2%	13.4%	-4.0%	-9.0%	?	16.4µM*
CCN(CC)C(C)C(=O)Nc1c2c(cc3c1CCC3)CCC2 (stereo not given)	?	7.1%	-5.2%	0.8%	i	9.2µM*
COc1ccc(CCNC(=O)c2ccc3nc(-c4ccco4)c(-c4ccco4)nc3c2)cc1OC	1.9%	?	-7.9%	?	?	7.31µM*
SMILES	PINK1 modulator	MCF10A rereplic	PTAP TSG101 blk	SW480 rereplic	KB-3-1 tox	KB-V1 cytotox
COc1ccc(OC)c(NC(=O)c2cc3n(n2)C(C(F)(F)F)CC(c2ccc4c(c2)OCO4)N3)c1 (stereo not given)	0.8%[38.3 µM]	4.3%	-4.0%	12.6%	?	11.6µM*
Cc1ccc(NC(=O)CSc2ccccc2NC(=O)c2cccc(Cl)c2)cc1Cl	1.5%	3.4%	?	nt	i	?
O=C(NCCCO)c1c(O)c2cccc3c2n(c1=O)CCC3	0.4%	?	-6.4%	-17.1%	5.8µM*	11.6µM*
CN1C(=O)c2cccc3c(S(=O)(=O)N(C)C)ccc1c23	0.8%	8.2%	-2.7%	?	i	i
COc1ccc(S(=O)(=O)n2ccc(-c3ccc4c(c3)CCC(C)(C)O4)n2)cc1	0.8%	?	-4.7%	?	i	11.6µM*
Cc1oc(-c2ccc(-c3ccccc3)cc2)nc1CN(C)C1CCOC1 (stereo not given)	1.8%	?	-3.8%	16.4µM*	?	?
CCCN1C(=O)CN(C2CCCCCC2)C(=O)C1c1ccc(OCC)c(OC)c1 (stereo not given)	0.6%	nt	nt	nt	nt	nt
O=C(c1cc(C(F)(F)F)cc(C(F)(F)F)c1)N1CCC2(CCN(Cc3nccs3)CC2)CC1	0.7%	nt	nt	nt	nt	nt
O=C(Nc1c2c(nc3ccccc13)CCCC2)c1ccccc1Cl	5.1%	-0.3%	0.6%	7.31µM*	i	i
COc1ccc(N2C(=O)NC3CC2(C)Oc2ccc(Cl)cc23)cc1OC (stereo not given)	11.7%	?	0.3%	?	?	?
CC1CC(C)CN(CC(=O)N2CCCc3c2c(=O)oc2ccc(OCc4ccccc4)cc32)C1 (stereo not given)	0.0%	?	-1.0%	19.7%	?	i
CC(C)C1C(=O)N(Cc2cn(CCC3OCCCO3)nn2)CCS(=O)(=O)N1Cc1ccc(-c2ccncc2)cc1 (stereo not given)	7.5%	nt	nt	nt	16.4µM*	i
Oc1cc(NCc2cccnc2)ccc1-c1nc2ccccc2o1	-1.6%	20.6µM*	-7.5%	?	?	?
CCCCNC(=O)c1ccc(CS(=O)(=O)c2ccc(OC)cc2)o1	0.4%	-6.1%	-0.9%	5.5%	i	i
NC(=O)c1ccc(NC(=O)C#Cc2ccccc2)cc1	-1.1%	?	-8.9%	14.6µM*	23.1µM*	i
CC(C)(Oc1ccc(Cl)cc1)C(=O)Nc1nnc2n1CCS2	-4.3%	nt	nt	nt	i	i
COc1cc(/C=C/c2nc(C#N)c(NC3CCCCC3)o2)cc(OC)c1OC	4.6%	nt	nt	nt	nt	nt
COc1ccc(-n2c(CCc3ccccc3)nnc2SCC(=O)c2ccccc2)cc1	24.4%	?	-1.8%	2.5%	?	9.2µM*
